Data on 4 compounds can be found in PubChem BioAssay.

Experiment [1] can be described thus: P. berghei load reduction in hepatocytes – cell-based, HepG2, luciferase luminescence, HepG2 viability, primary screen (AID 624349; in the data active = parasite load remaining mostly below about 12%, no sharp cut-off; inactive = mostly above about 10%;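 note: 100% = mean of DMSO negative control wells on the same plate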). The settings on record: P. berghei liver stage in HepG2, luciferase luminescence, concentration not given here; parasite load remaining: stronger effect = lower value; viability: measured here: HepG2 viability without parasites.
Experiment [2] in a line: Wnt pathway potentiators raising nuclear beta-catenin – imaging, WNT3A-conditioned medium, mouse C2C12, NPC library, primary screen (AID 1117326; in the data active = nuclear beta-catenin stimulation mostly above about 4.2%, no sharp cut-off; inactive = mostly below about 10%). The settings on record: stronger effect = higher value.
The nature of experiment [3]: stimulators of insulin release from INS-1E, primary screen, cell-based, 5 mM glucose, NPC library (AID 1117329;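 active = compound raises insulin release from rat beta cells at 5 mM glucose, no numeric limit stated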). The settings on record: rat INS-1E insulin secretion, at 10 µM, stronger effect = higher value.
A short description of experiment [4]: growth inhibition of GSK3B-pretreated HCT116 cells – cell-based, CellTiter-Glo, 0.2 to 20 µM (AID 1117336;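 active = compounds lowering colon cancer cell viability after pretreatment blocking the GSK3B kinase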). The settings on record: HCT116 viability after GSK3B inhibitor, at 20 µM, stronger effect = higher value.
A short description of experiment [5]: inhibition of endothelial tube formation, primary screen, imaging, VEGF stimulated, CD31 staining, tube area, NPC library (AID 1117340;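 active = compound that reduces growth-factor-driven endothelial tube area in a mixed cell culture, no cutoff stated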). The settings on record: VEGF-stimulated ADSC/ECFC co-culture, at 10 µM, stronger effect = higher value.
Experiment [6] is described as follows: GLP1 release stimulators, primary, NCI-H716, NPC library (AID 1117341;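 active = compound raises GLP1 secretion from the human gut endocrine cells, with no numeric limit stated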). The settings on record: NCI-H716 cells, at 10 µM, stronger effect = higher value.
Experiment [7] is described as follows: HCT116 colon cancer cell growth inhibition, primary screen, CellTiter-Glo luminescence, NPC library (AID 1117342;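 active = compounds that lower survival of HCT116 colon cancer cells in the luminescence readout, no numeric limit stated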). The settings on record: at 20 µM (top of the series). For orientation: In ATP-based viability assays light output follows the ATP content of the culture.
Experiment [8] is described as follows: reduced SW480 viability measured with CellTiter-Glo, NPC library, primary (AID 1117343;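 active = compounds that lower viability of the colon cancer cells in the luminescence readout, with no numeric limit stated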). The settings on record: CellTiter-Glo luminescence; at 20 µM (top of the series) unless noted.
A short description of experiment [9]: NPC library primary testing for decreased DLD-1 cell viability via CellTiter-Glo (AID 1117346;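 active = compounds that lower survival of DLD-1 colon cancer cells in the luminescence readout, no cutoff given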). The settings on record: DLD-1 viability, CellTiter-Glo luminescence; at 20 µM (top of the series).
The nature of experiment [10]: EMT-state selective cytotoxicity in co-culture – imaging, PC-3E GFP, TEM4-18 mCherry, primary screen (AID 1345086;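 active = compounds killing one labelled cell type while sparing the other, by normalised counts and ratio limits, not self-fluorescent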;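 for all read-outs here: cells exposed to compound for 72 h before imaging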;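 for red/green cell ratio (normalised): normalised mesenchymal count divided by normalised epithelial count so high means epithelial killing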). The settings on record: PC-3E GFP / TEM4-18 mCherry co-culture, imaging cell counts, at 1 µM; for red/green cell ratio (normalised): actives lie on both sides, counts scaled to control wells, 1 = unselective.
Experiment [11] is described as follows: viability loss with induced miR-34 in A549 – imaging, A549 dox-inducible miR-34, nuclei and caspase counts, primary screen (AID 1347080). The settings on record: A549 miR-34 inducible, Hoechst nuclei count, 48 h.
Experiment [12] in a line: MELAS cybrid and Rieske KO viability enhancers – cell-based, MELAS cybrids, Rieske KO mouse fibroblasts, CellTiter-Glo, primary screen (AID 1508586;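 active = mean z-score across replicates of 1.96 or higher in either the MELAS or the Rieske mutant cell line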;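 note: z relative to plate mean and SD of compound and empty wells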). The settings on record: low glucose.
In experiment [13] the target is NAD(+) hydrolase SARM1 (Homo sapiens) (UniProt Q6SZW1). The experiment in a line: blocking NAD cleavage by SARM1 SAM-TIR – cell lysate, NAD-Glo luminescence (AID 1508614;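 active = compound whose remaining NAD level is above about 45 nM, limit read from the data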;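 note: higher remaining NAD means stronger inhibition of SARM1 NADase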). The settings on record: SAM-TIR HEK293T lysate NADase, at 1 µM, stronger effect = higher value.
NAD(+) hydrolase SARM1 (Homo sapiens), sequence (Q6SZW1 whole entry, looked up): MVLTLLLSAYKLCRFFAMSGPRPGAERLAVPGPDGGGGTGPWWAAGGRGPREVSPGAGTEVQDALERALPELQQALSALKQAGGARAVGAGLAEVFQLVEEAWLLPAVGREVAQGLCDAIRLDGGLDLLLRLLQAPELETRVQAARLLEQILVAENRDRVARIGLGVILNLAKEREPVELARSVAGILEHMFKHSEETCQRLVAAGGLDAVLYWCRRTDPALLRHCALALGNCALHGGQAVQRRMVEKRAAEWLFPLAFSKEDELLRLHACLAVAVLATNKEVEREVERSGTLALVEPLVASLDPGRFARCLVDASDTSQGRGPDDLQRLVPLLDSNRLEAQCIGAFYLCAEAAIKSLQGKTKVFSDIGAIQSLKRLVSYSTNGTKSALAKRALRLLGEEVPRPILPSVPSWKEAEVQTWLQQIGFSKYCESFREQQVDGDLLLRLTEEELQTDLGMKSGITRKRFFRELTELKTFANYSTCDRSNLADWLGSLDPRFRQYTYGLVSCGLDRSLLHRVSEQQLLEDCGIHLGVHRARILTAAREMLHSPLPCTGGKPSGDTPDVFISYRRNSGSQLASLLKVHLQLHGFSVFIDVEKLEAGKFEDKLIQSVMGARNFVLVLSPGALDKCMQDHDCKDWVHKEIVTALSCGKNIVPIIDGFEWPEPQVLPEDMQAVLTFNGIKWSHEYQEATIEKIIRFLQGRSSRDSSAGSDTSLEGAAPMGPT
Experiment [14] can be described thus: compounds altering viability of human ES cells (AID 493140; call rule not given here;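 note: cells exposed to compounds for four days before counting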). The settings on record: human embryonic stem cell survival screen; stronger effect = higher value.
The mark [15] stands for this setting: measured here: epithelial PC-3E GFP cell survival.
Where [16] appears, read: measured here: mesenchymal TEM4-18 mCherry cell survival.
[17] abbreviates: stronger effect = lower value, cell number ratio, induced over uninduced.
Where [18] appears, read: measured here: relative caspase fold change +Dox/-Dox.
[19] abbreviates: measured here: total cells with miR-34 induction, stronger effect = lower value.
The mark [20] stands for this setting: measured here: total cells without miR-34 induction.
Where [21] appears, read: MELAS cybrid survival, CellTiter-Glo 48 h, stronger effect = higher value.
Setting [22] is: Rieske KO mouse fibroblast survival, CellTiter-Glo 72 h.

“And” between values parts separate entries of the source, which are not always exact repeats. Equal values may be shown once. The source holds several records for some structures; these can differ, active in one and inactive in another. The source made the active and inactive calls.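 Rule for the calls, unless noted: active = compounds whose cell count with miR-34 switched on is under 0.7 times the count with it off; inactive = the rest.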

As for `COc1cccc2c1C(=O)c1c(O)c3c(c(O)c1C2=O)C[C@@](O)(C(C)=O)C[C@@H]3O[C@H]1C[C@H](N)[C@H](O)[C@H](C)O1`, the parasite load remaining in [1] is -58.1% (inactive) and -0.15% (inactive) and 3.79% (active). Further, the viability – broadly, a read-out of living cells in per cent, often relative to untreated cells – in experiment [1] is 28.9% and 25.6% and 228%. The nuclear beta-catenin stimulation was 61.7% (active) in [2] (at 10 µM) and 102% in experiment [2] (stimulation, at 2 µM). For the same compound, in experiment [3], the insulin secretion stimulation was -0.6% (inactive). The viability decrease in experiment [4] is 65.5% (active). In addition, the tube area decrease in experiment [5] was -9.1% (active). Also, the GLP1 secretion stimulation in [6] was 3.4% (inactive). Also, the inhibition of viability in experiment [7] was 88.6% (active). The viability decrease (inhibition) was 127% (active) in experiment [8] and 93.9% (active) in experiment [9]. For the same compound, the red/green cell ratio (normalised) in experiment [10] is 2.72 (active). For the same compound, the values for the normalised cell number in experiment [10] (setting [15]) and in experiment [10] (setting [16]) were 0.23 and 0.62, respectively. Further, the fold change was 0.88 (inactive) and 0.929 (inactive) and 0.993 (inactive) in experiment [11] (setting [17]); 0.91 and 1.93 and 1.28 in experiment [11] (setting [18]). For the same compound, the cell count is 2140 and 2610 and 2580 in experiment [11] (setting [19]); 2420 and 2800 and 2590 in experiment [11] (setting [20]). Besides, the z-score in experiment [12] (setting [21]) is -1.94 (inactive) and 4.97 (active); in [12] (setting [22]), -1.44 and -0.671. In addition, the remaining NAD in [13] was 10 nM (inactive).
For the compound `COc1cc2c(c(OC)c1OC)-c1ccc(OC)c(=O)cc1[C@@H](NC(C)=O)CC2`, in experiment [14], the survival is 0.333 (inactive). Moreover, the nuclear beta-catenin stimulation was 77.5% (active) in experiment [2] (at 10 µM) and 72.6% in experiment [2] (stimulation, at 2 µM). In experiment [3], the insulin secretion stimulation is 2.2% (inactive). Besides, the viability decrease in experiment [4] was 97.2% (active). The tube area decrease in [5] was 105% (active). The GLP1 secretion stimulation in experiment [6] is -3.6% (inactive). Besides, the inhibition of viability in experiment [7] was 75% (active). Further, the viability decrease (inhibition) is 43.3% (inactive) in experiment [8] and 58.2% (active) in [9]. Besides, the red/green cell ratio (normalised) in experiment [10] was 1.19 (inactive). Moreover, the normalised cell number in experiment [10] (setting [15]) turned out to be 0.19; in experiment [10] (setting [16]), 0.23. Besides, the fold change in experiment [11] (setting [17]) was 1.43 (inactive) and 1.18 (inactive) and 0.984 (inactive); in [11] (setting [18]), 1.13 and 1.5 and 0.402. The cell count was 1890 and 1930 and 1700 in experiment [11] (setting [19]); 1330 and 1630 and 1730 in [11] (setting [20]). Also, the z-score in [12] (setting [21]) was -2.22 (inactive); in experiment [12] (setting [22]), -0.272. Moreover, the remaining NAD in experiment [13] is 10 nM (inactive).
`CCN(CC)C(=O)c1ccc(O)c(OC)c1`: the survival in [14] was 14.3 (inactive). Also, the parasite load remaining in experiment [1] was 98.8% (inactive) and 82.6% (inactive) and 34.4% (inactive). Also, the viability in experiment [1] is 116% and 78.8% and 105%. The nuclear beta-catenin stimulation in experiment [2] (at 10 µM) was 0.4% (inactive); in [2] (stimulation, at 2 µM) it was -0.5%. For the same compound, in experiment [3], the insulin secretion stimulation is -1.1% (inactive). Further, the viability decrease in experiment [4] was -5.6% (inactive). Besides, the tube area decrease in experiment [5] was 19.7% (inactive). Further, the GLP1 secretion stimulation in experiment [6] is -0.9% (inactive). In experiment [7], the inhibition of viability is -33.9% (inactive). The viability decrease (inhibition) in experiment [8] is 107% (active); in experiment [9], -2.25% (inactive). For the same compound, the red/green cell ratio (normalised) in experiment [10] is 1.01 (inactive). The results for the normalised cell number in [10] (setting [15]) and in experiment [10] (setting [16]) were 1.04 and 1.06, respectively. The fold change was 0.99 (inactive) and 0.899 (inactive) and 0.849 (inactive) in experiment [11] (setting [17]); 1.08 and 1.38 and 3.96 in [11] (setting [18]). For the same compound, the cell count in experiment [11] (setting [19]) was 10300 and 8560 and 11800; in experiment [11] (setting [20]), 10400 and 9520 and 13900. For the same compound, the z-score in experiment [12] (setting [21]) was -0.598 (inactive); in experiment [12] (setting [22]), -0.406. In addition, in experiment [13], the remaining NAD was 10 nM (inactive).
For `CC(O)CN(CCN(CC(C)O)CC(C)O)CC(C)O` (centres undefined), the nuclear beta-catenin stimulation in [2] (at 10 µM) was 2% (inactive); in experiment [2] (stimulation, at 2 µM), 2.5%. Moreover, the insulin secretion stimulation in [3] is 0.5% (inactive). The viability decrease in [4] was -38.9% (inactive). The tube area decrease in experiment [5] is 5.2% (inactive). For the same compound, the GLP1 secretion stimulation in [6] is -4.1% (inactive). The inhibition of viability in experiment [7] is 3.07% (inactive). Further, the viability decrease (inhibition) in experiment [8] is 18.9% (inactive); in experiment [9] it was -3.8% (inactive). The red/green cell ratio (normalised) in [10] is 1.23 (inactive). The normalised cell number in [10] (setting [15]) amounted to 0.98; in experiment [10] (setting [16]), 1.2. Besides, the fold change is 1.01 (inactive) in [11] (setting [17]) and 0.821 in experiment [11] (setting [18]). The cell count is 9510 in experiment [11] (setting [19]) and 9380 in [11] (setting [20]).
